# Screening data (PubChem)
# Cy5 interf NS3h: Cy5 fluorescence interference, HCV helicase counter-screen; Cy5-dT15 DNA with NS3h; actives lie on both sides; signal over control mean, under 1 quenches; fluorescence interference ratio at 100 µM; 16,000 tested, 6% active;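 active = compound fluorescence over control fluorescence at most 0.8, a quencher, or at least a set upper limit, an enhancer; inactive = ratio between 0.8 and the set upper limit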
# NS3h inh CB: hepatitis C NS3 helicase inhibition, primary screen; NS3h Cy5-dT15 DNA binding, fluorescence polarization; inhibition, % at 100 µM; 16,000 tested, 1.6% active; AID 687043;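 active = inhibition above the average over every tested compound plus 3 SD, cut at about 40% in these data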
# * marks the source's active call; other numbers are inactive results. In the library only some 7.6% were active in any assay of this set; here they are far more common.
SMILES,Cy5 interf NS3h,NS3h inh CB
CN1C(=O)C(=Cc2ccccc2OCc2ccc([N+](=O)[O-])cc2)C(=O)N(C)C1=O,0.58*,33
O=C(O)c1ccc(OCc2ccoc2C(=O)O)cc1,1,-4
COCCN1C(=O)/C(=C/c2ccc3c(c2)OCO3)SC1=S,1,20
COc1ccc(S(=O)(=O)Nc2ccc(F)c([N+](=O)[O-])c2)cc1,1,-11
COc1cc(/C=C2/SC(=S)N(C)C2=O)ccc1OC(=O)c1ccccc1Cl,1,8
CS(=O)(=O)N(CC(=O)NCCSc1ccc(Cl)cc1)c1ccc(Cl)cc1,0.98,12
O=C(NC(=S)Nc1cccc(C(F)(F)F)c1)c1ccco1,0.94,9
COc1ccc(NC(=O)c2ccc(I)cc2)c(OC)c1,0.96,14
O=C(Cc1ccccc1)Nc1ccc2oc(-c3ccc(Cl)cc3Cl)nc2c1,1.3*,-36
Cc1ccc(-c2nc3ccccc3o2)cc1NC(=S)NC(=O)c1ccc(Cl)cc1,1.1,24
C=CCOc1ccc(/C=C2\SC(=S)N(c3ccc(OC)cc3)C2=O)cc1OC,0.73*,14
CCc1ccccc1NC(=O)C(CC)c1ccccc1 (stereo unspecified),1,12
CCOC(=O)Nc1cc([N+](=O)[O-])ccc1Cl,0.98,19
COc1ccc(C2C(=C(O)c3ccccc3)C(=O)C(=O)N2c2cccc(Br)c2)cc1 (stereo unspecified),1.2,31
CC(O)c1cccc(NC(=O)c2cc3n(n2)C(C(F)(F)F)CC(c2ccc(F)cc2)N3)c1 (stereo unspecified),0.96,15
COc1ccc(C2C(=C(O)c3ccc(C)cc3)C(=O)C(=O)N2c2ncc(S(=O)(=O)c3ccc([N+](=O)[O-])cc3)s2)cc1 (stereo unspecified),0.84,14
COc1ccc(Cl)cc1N(CC(=O)NCC(C)C)S(=O)(=O)c1ccc(C)c([N+](=O)[O-])c1,0.71*,19
CC(=O)Nc1ccc(Oc2ccc(C(=O)O)c(C(=O)O)c2)cc1,1,1
CCN(CC)c1ccc(-n2c(O)c(C=C3C=Nc4ccccc43)sc2=S)cc1,1.1,20
CC(C)N(C(=O)c1ccccc1F)C(C)C,0.99,4
O=[N+]([O-])c1ccc(CSc2nnc(-c3cccc(F)c3)n2-c2ccccc2)cc1,0.79*,4
O=C(COc1ccccc1[N+](=O)[O-])Nc1ccc2oc(-c3cc(Br)ccc3Cl)nc2c1,1.2*,-18
COc1cc(/C=C2\SC(N)=NC2=O)c([N+](=O)[O-])cc1OC,0.77*,-15
O=C(NC(=S)Nc1ccc([N+](=O)[O-])cc1Cl)c1ccco1,0.93,2
Cc1ccc(OCC(=O)Nc2cccc(C(=O)Nc3ccccc3C(=O)O)c2)cc1C,1,9
SMILES,Cy5 interf NS3h,NS3h inh CB
O=C1C2C3C=CC(C4CC34)C2C(=O)N1c1ccc(Cl)cc1 (stereo unspecified),0.92,-4
O=C(CCN1C(=O)/C(=C/c2ccc(Cl)cc2)SC1=S)Nc1nccs1,1,13
N#Cc1c2c(c(N3CCCC3)n3c1nc1ccccc13)CCC2,0.96,-2
CC(=O)N/C(=C\c1cccc([N+](=O)[O-])c1)C(=O)NC(C)C,1,6
CCCS(=O)(=O)c1c(S(=O)(=O)CCC)c2c(N)cccn2c1C(=O)c1ccc(OC)cc1,0.66*,18
Cc1cc(OCC(O)CN2C(C)CCCC2C)cc(C)c1Cl (stereo unspecified),1.1,14
O=C(O)CCN1C(=O)/C(=C/c2ccc(Cl)c([N+](=O)[O-])c2)SC1=S,0.7*,22
CS(=O)(=O)N1CCN(CCCc2ccccc2)CC1,1,-5
CCOC(=O)c1sc(NC(=O)c2nn3c(c2Cl)NC(c2cccs2)CC3C(F)(F)F)c(C(=O)OCC)c1C (stereo unspecified),1,16
CS(=O)(=O)N(CC(=O)NCc1cccnc1)c1ccc(Cl)cc1,1.1,-1
CN1C(=O)C(=Cc2ccc(O)c([N+](=O)[O-])c2)C(=O)N(C)C1=O,1.1,11
Cc1cc(Cl)cc(C(=O)Nc2ccc([N+](=O)[O-])cc2Cl)c1O,1.2,3
Nc1cccc(C(=O)Nc2ccccc2)c1,0.99,1
Cc1ccc(C(=O)O/N=C(/N)c2ccc(Br)cc2)cc1[N+](=O)[O-],0.78*,18
COC(=O)c1ccc(/C=C2\SC(=Nc3ccc(Br)cc3)NC2=O)cc1,0.99,9
O=C(Nc1ccc(Oc2ccccc2)cc1)c1ccc([N+](=O)[O-])cc1,1,2
CCC(C(C)=O)C(=O)Nc1ccccc1 (stereo unspecified),0.97,-2
COc1ccc(CN2CCN(S(=O)(=O)c3ccc(C)cc3)CC2)cc1OCc1ccccc1,0.74*,10
CC(=O)CC(=O)Nc1ccc(Cl)c(C(F)(F)F)c1,0.68*,4
Cc1cc([N+](=O)[O-])ccc1-c1ccc(C(=O)Nc2ccc(O)c(-c3nc4ccccc4o3)c2)o1,1,5
COc1cc(/C=N\NC(=O)c2cccc(I)c2)ccc1OC(C)=O,1,6
CS(=O)(=O)N1CCN(Cc2cccc3ccccc23)CC1,0.69*,10
O=C(Nc1ccc(OC(F)(F)F)cc1)c1cc2n(n1)C(C(F)(F)F)CC(c1cccs1)N2 (stereo unspecified),0.71*,9
O=[N+]([O-])c1ccccc1-c1nc(-c2ccco2)c(-c2ccco2)[nH]1,0.99,4
O=C1/C(=C/c2ccc(-c3ccc([N+](=O)[O-])cc3)o2)SC(=S)N1Cc1ccccc1,0.96,-6
SMILES,Cy5 interf NS3h,NS3h inh CB
O=c1cc(-c2ccccc2)c2cc(Cl)ccc2[nH]1,1.1,-13
Cn1c(/C=C/c2cccnc2)nc2ccccc2c1=O,1,-8
COC(=O)C[n+]1ccccc1CCC#N,1,4
Cc1cc(C)c(S(=O)(=O)Nc2ccc(C(C)C)cc2)c(C)c1,0.88,17
CCCCC1(C2CCCCC2)Cc2ccccc2-c2nc(SCC(N)=O)[nH]c(=O)c21 (stereo unspecified),0.93,9
COc1ccc(OC)c(C2C3=C(CC(C)(C)CC3=O)OC3=C2C(=O)CC(C)(C)C3)c1,1.1,3
O=C1N=c2ccccc2=C1c1sc(=S)n(-c2ccc(C(=O)O)cc2)c1O,1.2*,2
CCC(C)c1ccc(OCCOc2ccc(C=C3C(=O)NC(=S)NC3=O)cc2)cc1 (stereo unspecified),0.92,46*
O=C(c1cnn2c1NC(c1ccco1)CC2C(F)(F)F)N1CCN(Cc2ccccc2)CC1 (stereo unspecified),0.7*,5
CCCc1noc(-c2ccc(C(C)(C)C)cc2)n1,0.71*,7
O=C(N/N=C\c1ccc[nH]1)c1ccccc1[N+](=O)[O-],0.67*,15
C/C(=N/N=C(\C)c1cccs1)C1C(=O)c2ccccc2C1=O,1,4
Cc1ccc(S(=O)(=O)NCc2ccncc2)cc1[N+](=O)[O-],0.99,5
Nc1nnnn1/N=C\c1ccc(C=O)cc1,0.71*,-9
Nc1ccc[n+](CC(=O)c2ccccc2)c1,0.75*,-14
COCCNC(=O)CN(c1cc(OC)ccc1OC)S(C)(=O)=O,1,7
O=C(O)c1ccc(CSc2nc3ccc(N4C(=O)C5CCCCC5C4=O)cc3s2)cc1 (stereo unspecified),1.1,1
COc1ccc(C2C3=C(CC(C)(C)CC3=O)OC3=C2C(=O)CC(C)(C)C3)cc1Br,0.89,16
